In experiment [1] the test system is XIP peptide (Xip251-270) binding. In words: small-molecule binders of XIP peptide, primary screen, biochemical, small-molecule microarray, fluorescence 635/667 nm, 0.1 µg/mL protein (AID 1182). Particulars: fluorescent protein binding, 635 nm, higher = more signal, called active from +8 up or from −8 down.
The test system of a further experiment is XIP peptide (Xip251-270). In words: small-molecule binders of XIP peptide, primary screen, biochemical, small-molecule microarray, fluorescence 635/667 nm, 0.5 µg/mL protein (AID 1183). Particulars: small-molecule microarray binding, fluorescence 635 nm; higher = more signal.
Experiment [2] is described as follows: Plasmodium falciparum growth inhibition, primary screen, strain 3D7, DAPI fluorescence, 100 nL (AID 1184).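 Further: parasites grown inside human red blood cells in medium with human serum.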 Particulars: P. falciparum 3D7 growth, 3 d, higher = more signal.
In experiment [3] the target is Homeobox protein Hox-A13 (Mus musculus) (UniProt Q62424). In words: inhibitors of HoxA13-DNA binding, primary screen, biochemical, fluorescence polarization, labeled oligonucleotide (AID 1185). Particulars: 15 min, higher = more signal, called active from +8 up or from −8 down.
Experiment [4] is described as follows: inhibitors of hydroxyurea-induced Chk1 phosphorylation, primary screen, imaging, HeLa, phospho-Chk1 antibody, percent positive cells (AID 1186). Particulars: hydroxyurea-induced phospho-Chk1 immunofluorescence imaging, higher = more signal.
Experiment [5] is described as follows: inhibitors of hydroxyurea-induced Chk1 phosphorylation, primary screen, imaging, HeLa, phospho-Chk1 nuclear intensity (AID 1187). Particulars: hydroxyurea-induced phospho-Chk1 immunofluorescence imaging, higher = more signal.

The source made the active and inactive calls. Unless noted, how the calls were made is not given here.

Sequence of Homeobox protein Hox-A13 (Mus musculus) (Q62424 whole entry, looked up): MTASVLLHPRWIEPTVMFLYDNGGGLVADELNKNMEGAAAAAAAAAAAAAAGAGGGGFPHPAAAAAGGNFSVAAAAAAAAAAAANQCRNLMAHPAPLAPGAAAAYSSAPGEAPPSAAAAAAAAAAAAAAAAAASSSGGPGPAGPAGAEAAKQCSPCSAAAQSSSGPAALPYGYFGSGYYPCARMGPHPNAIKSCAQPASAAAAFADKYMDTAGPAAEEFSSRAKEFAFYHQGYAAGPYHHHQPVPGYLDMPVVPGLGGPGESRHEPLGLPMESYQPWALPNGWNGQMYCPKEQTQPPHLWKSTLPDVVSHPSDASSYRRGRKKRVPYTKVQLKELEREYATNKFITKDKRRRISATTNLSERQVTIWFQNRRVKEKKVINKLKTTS

Turning to `Cc1c(NC(=O)/C(C#N)=C/c2ccccc2Cl)c(=O)n(-c2ccccc2)n1C`, the composite z-score is -0.0708 (inactive) in experiment [1] and 0.808 in the experiment with XIP peptide (Xip251-270). The z-score in experiment [2] was 0.419; in experiment [3], -1.68 (inactive); in experiment [4], -0.0018 (inactive); in experiment [5], 0.281 (inactive).
Consider `CCOC(=O)C=Cc1ccccc1O`, for which the composite z-score in experiment [1] is 1.39 (inactive); with XIP peptide (Xip251-270), 0.322. The z-score in experiment [2] was -1.39; in experiment [3] it was -0.772 (inactive); in experiment [4], -0.312 (inactive); in experiment [5], -0.678 (inactive).
Take `NC(=O)[C@H]1[C@@H]2C(=O)O[C@@H](c3ccccc3)[C@@H](c3ccccc3)N2[C@@H](c2ccc(O)cc2)[C@]12C(=O)Nc1ccc(C#CC3=CCCCC3)cc12`: the composite z-score in experiment [1] was 0.875 (inactive); with XIP peptide (Xip251-270), -0.0283. In addition, the z-score is -0.88 in experiment [2], -1.08 (inactive) in experiment [3], -0.165 (inactive) in experiment [4] and -0.348 (inactive) in experiment [5].
Take `O=C1NC(=O)C2C1C=CC(C(O)c1ccccn1)N2Nc1ccc(Cl)cc1Cl` (stereo unspecified): the figures for the composite z-score (in experiment [1]; in the experiment with XIP peptide (Xip251-270)) were 0.628 (inactive) and 0.326, respectively. Further, the z-score was 0.358 in experiment [2], -4.45 (inactive) in experiment [3], -0.133 (inactive) in experiment [4] and -0.18 (inactive) in experiment [5].
Consider `COc1ccc(C(=O)Nc2cccc(CN3C(=O)[C@]4(O[C@H](CCn5cc([C@H](O)c6ccccc6)nn5)[C@@H]([Si](C)(C)c5ccc(OC)cc5)[C@@H]4C)c4ccccc43)c2)cc1`, for which the values for the composite z-score (in experiment [1]; with XIP peptide (Xip251-270)) were 0.0632 (inactive) and 0.497, respectively. Also, the z-score in experiment [2] is -2.76; in experiment [3], 2 (inactive); in experiment [4], -0.161 (inactive); in experiment [5], -0.0692 (inactive).
Regarding `COC(=O)[C@@]1(Cc2ccccc2)[C@H]2c3cc(C(=O)N(C)C)n(CCn4cc([N+](=O)[O-])nc4C)c3C[C@H]2CN1C(=O)c1ccccc1`, the composite z-score is 0.731 (inactive) in experiment [1] and 0.83 with XIP peptide (Xip251-270). The z-score in experiment [2] was 0.391; in experiment [3], -1.73 (inactive); in experiment [4], -0.3 (inactive); in experiment [5], -0.424 (inactive).
With `CCOC(=O)C[C@H]1[C@H](OC(=O)c2ccccc2-c2ccccc2)[C@@H](NC(=O)c2ccc3ccccc3n2)c2cc(OCCCO)ccc2N1C(=O)c1ccccc1`, the composite z-score was 0.428 (inactive) in experiment [1] and 0.04 in the experiment with XIP peptide (Xip251-270). Also, the z-score in experiment [2] is -1.66; in experiment [3] it was -2.46 (inactive); in experiment [4] it was 0.342 (inactive); in experiment [5] it was 0.6 (inactive).
In the case of `C=C[C@@H](C)[C@@H](OC(=O)Nc1ccc(SC)cc1)c1ccc(OCCO)cc1`, the composite z-score in experiment [1] is -0.0412 (inactive); in the experiment with XIP peptide (Xip251-270) it was 0.663. The z-score in experiment [2] is -0.553; in experiment [3] it was -5.52 (inactive); in experiment [4] it was 0.129 (inactive); in experiment [5] it was 0.387 (inactive).
On to `C=C(CCCC)C(=O)CC[C@H](OC(C)=O)c1ccc(OCCO)cc1`, for which the composite z-score in experiment [1] was 0.783 (inactive); in the experiment on XIP peptide (Xip251-270) it was 0.227. For the same compound, the z-score was -3.07 in experiment [2], -6.07 (inactive) in experiment [3], -0.427 (inactive) in experiment [4] and -0.523 (inactive) in experiment [5].
Turning to `C=CC[C@H](OC(=O)Nc1ccc(SC)cc1)c1ccc(OCCO)cc1`, the composite z-score in experiment [1] was 1.07 (inactive); with XIP peptide (Xip251-270) it was -0.141. Besides, the z-score was 0.749 in experiment [2], -6.15 (inactive) in experiment [3], 0.108 (inactive) in experiment [4] and 1.03 (inactive) in experiment [5].
As for `O=C1C2C=CC(C(O)c3ccc(I)cc3)N(Nc3ccccc3)C2C(=O)N1c1ccccc1` (stereo unspecified), the composite z-score in experiment [1] was 0.393 (inactive); with XIP peptide (Xip251-270), 0.702. In addition, the z-score in experiment [2] is 0.83; in experiment [3], -2.67 (inactive); in experiment [4], -0.007 (inactive); in experiment [5], -1.05 (inactive).
Take `CN1C(=O)[C@@]2(Cc3ccccc3)N=C(c3ccc(OCCCO)cc3)O[C@H]2c2ccccc21`: the composite z-score is 1.11 (inactive) in experiment [1] and 0.687 in the experiment on XIP peptide (Xip251-270). Besides, the z-score in experiment [2] is -2.26; in experiment [3], -4.01 (inactive); in experiment [4], -0.632 (inactive); in experiment [5] it was -0.864 (inactive).
Take `C=C[C@@H](OC)[C@H](OC(=O)Nc1ccc(OC)cc1)c1ccc(OC)c(O)c1`: the figures for the composite z-score (in experiment [1]; in the experiment on XIP peptide (Xip251-270)) were 2.2 (inactive) and 0.462, respectively. Also, the z-score in experiment [2] is 1.46; in experiment [3] it was -2.54 (inactive); in experiment [4] it was 1.11 (inactive); in experiment [5] it was 1.39 (inactive).
In the case of `C=C(COC)/C(=C/C[C@@H](OC(=O)c1ccncc1)c1ccccc1OCCO)c1cc(C(=O)OC)ccc1OC`, the values for the composite z-score (in experiment [1]; with XIP peptide (Xip251-270)) were -0.115 (inactive) and -0.728, respectively. For the same compound, the z-score in experiment [2] was -2.97; in experiment [3], -4.02 (inactive); in experiment [4] it was 0.386 (inactive); in experiment [5], 0.77 (inactive).
With `CCN(CC)c1ccc(N2CC=CC34O[C@@H]5C=CCCOC(=O)C5[C@H]3C(=O)N(CCO)[C@@H]4C2=O)cc1` (stereo partly specified), the values for the composite z-score (in experiment [1]; with XIP peptide (Xip251-270)) were -0.828 (inactive) and -0.72, respectively. Also, the z-score was 0.0497 in experiment [2], -5.85 (inactive) in experiment [3], -0.516 (inactive) in experiment [4] and -0.584 (inactive) in experiment [5].
`CCOC(=O)C1=CCN(S(=O)(=O)c2ccc(C)cc2)C1c1ccccc1` (stereo unspecified): the composite z-score is 0.866 (inactive) in experiment [1] and 0.805 in the experiment on XIP peptide (Xip251-270). The z-score in experiment [2] is -0.584; in experiment [3], -3.71 (inactive); in experiment [4], 0.607 (inactive); in experiment [5], 0.346 (inactive).

These data come from PubChem BioAssay.
